Measured values: PubChem BioAssay (NCI)
About 83,000 compounds went through this panel and 20% of them were active in at least one assay; those are over-represented in the sample as a whole.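 Step 1: grow cells in 96-well plates. Step 2: add test compound at a single concentration. Step 3: incubate 48 h. Step 4: record percent growth.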 Unmarked numbers belong to inactive results. Active and inactive are the calls of the source.

System: BT-549 breast
Assay: NCI-60 one-dose screen, 48 h (100 = growth as untreated, 0 = no growth, -100 = all killed)
Settings: 10 µM unless noted
Method: Growth inhibition of the BT-549 human tumor cell line is measured as a screen for anti-cancer activity. Cells are grown in 96 well plates and exposed to the test compound for 48 hours. Compounds are tested at a single concentration, which is 10^-5 M for most compounds. The reported endpoint is percent growth (GI% or GIPRCNT), where numbers from 0 - 100% represent growth inhibition, and numbers from -100% - 0 represent cell death. For example, a value of 40 represents 60% growth inhibition. A value of 0 means no net growth occurred over the course of the experiment. A value of -40 indicates 40% of cells at the beginning of the experiment died by the end of the experiment. A value of -100 means all cells are dead at the end of the experiment.
NCI-60 Human Tumor Cell Lines Screen was performed using the standard one-dose NCI protocol, which is described in more detail at https://dtp.cancer.gov/discovery_development/nci-60/default.htm.
Compounds with GIPRCNT values below 10 were considered active. Activity score was based on GIPRCNT using the following formula: […]
Score is 0 for GIPRCNT values of 100 or above, 50 for GIPRCNT values of 0, and 100 for GIPRCNT values of -100.

Question: How did the growth turn out when `CCN1CCN(/C(=N\c2sc(-c3ccccc3)nc2-c2ccccc2)c2ccccc2)CC1` was run?
Answer: 90.9%

Question: For `C[C@@H]1CN(c2ccc3ncc(C#Cc4cncc(C(=O)Nc5ccc(CN6CCN(C)CC6)c(C(F)(F)F)c5)c4)n3n2)C[C@H](C)O1`, which growth is on record?
Answer: -27.2% (active)

Question: How did the growth turn out when `CC1=C(C)C(=O)C(Nc2ccccc2)=C(Cl)C1=O` was run?
Answer: 114%

Question: Which growth does the source give for `COc1cc(/C=C/C(=O)c2ccc(C)cc2)ccc1Oc1nc(NCCO)nc(N2CCOCC2)n1` here?
Answer: -58.8% (active)

Question: With `COc1cc(OC)c(S(=O)(=O)NNC(=O)c2ccncc2)cc1C(=O)/C=C/c1ccc(C)cc1` as the compound, how does the growth read?
Answer: 6.18% (active)

Question: `COc1cc(N=Cc2sc(Nc3nccs3)nc2O)cc(OC)c1OC` was tested. Which growth did it give?
Answer: 93.6%

Question: Which growth does the source give for `COc1cc2cc(Oc3ccc(NC(=O)c4cccc(C(F)(F)F)c4)cc3)c(C)nc2cc1OCCN1CCCCC1` here?
Answer: 98.7%

Question: Which growth does the source give for `COc1ccc(/C=C/C(=O)c2ccc(NC(=O)CSc3nnc(-c4ccc5nc(-c6ccc(Cl)cc6)[nH]c5c4)o3)cc2)cc1` here?
Answer: 85%

Question: For `Cn1ccnc1C(=O)/C=C/c1ccc(NC(=O)Nc2ccc(F)cc2)cc1`, which growth is on record?
Answer: 30.1%

Question: With `COc1ccc(NC(=O)c2sc3nc(-c4cnccn4)cc(-c4cccs4)c3c2N)cc1` as the compound, how does the growth read?
Answer: 42.4%

Question: How did the growth turn out when `O=C(CSc1nc2sc3c(c2c(=O)n1-c1ccc(Cl)cc1)CCCC3)NNC(=O)Nc1ccc(Cl)c(C(F)(F)F)c1` was run?
Answer: 69%

Question: Which growth does the source give for `C#C[C@]1(O)CC[C@H]2[C@@H]3CC=C4c5sc(Nc6ccc(Cl)cn6)nc5CC[C@]4(C)[C@H]3CC[C@@]21C` here?
Answer: 32.9%

Question: For `NS(=O)(=O)c1cccc(Nc2nc(SCC(=O)c3ccc(Cl)cc3)nc3ccccc23)c1`, which growth is on record?
Answer: 26.1%

Question: How did the growth turn out when `O=C(N/N=C/c1ccc(Br)s1)c1[nH]c2ccc(Br)cc2c1-c1ccccc1` was run?
Answer: -11.8% (active)

Question: `COc1cc(/C=C/C(=O)c2ccccc2)ccc1Oc1nc(NCCO)nc(N2CCOCC2)n1` was tested. Which growth did it give?
Answer: 92.4%

Question: Which growth does the source give for `Cc1cccc2sc(/N=C(\N)C(Cl)(Cl)Cl)nc12` here?
Answer: 117%

Question: For `N#Cc1c(-c2ccc(Cl)cc2)nc(SCc2ccc(F)cc2)nc1N1CCNCC1`, which growth is on record?
Answer: 101%

Question: How did the growth turn out when `CCN1C(=S)N(CC)C2C1N=C(SC)N2/N=C/C=C/c1ccccc1[N+](=O)[O-]` (stereo not given) was run?
Answer: 107%

Question: Which growth does the source give for `O=C1Nc2cc(Cl)ccc2/C1=C\c1ccc(OCc2ccc(Br)cc2F)cc1` here?
Answer: -69.3% (active)

Question: How did the growth turn out when `COc1cc(/C=C/C(=O)c2ccc(Cl)cc2)ccc1Oc1nc(NCCO)nc(N2CCOCC2)n1` was run?
Answer: 100%

Question: `O=C1[C@H]2Cc3c([nH]c4ccccc34)[C@@H](c3ccc(Br)cc3)N2C(=O)CN1C1CCN(Cc2ccccc2)CC1` was tested. Which growth did it give?
Answer: 93.4%

Question: How did the growth turn out when `CC(C)(O)c1cncc(-c2ccc3ncnc(N4CCc5cc(F)c(Cl)cc54)c3c2)c1` was run?
Answer: -7.34% (active)

Question: For `COc1cccc(-c2nn(-c3ccccc3)cc2-c2ccnc(N3CCN(C(=O)c4ccccc4)CC3)c2)c1`, which growth is on record?
Answer: 91.4%

Question: `CS(=O)(=O)c1ccc(-c2nc3ccccn3c2-c2nc3ccc([N+](=O)[O-])cc3[nH]2)cc1` was tested. Which growth did it give?
Answer: 122%

Question: For `COc1ccc(N/N=C/c2c(-c3ccc(S(C)(=O)=O)cc3)nc3ccccn23)cc1`, which growth is on record?
Answer: 60.5%

Question: For `COc1cccc(NC2=CC(=O)C(C)=C(C)C2=O)c1`, which growth is on record?
Answer: 127%

Question: `C#C[C@]1(O)CC[C@H]2[C@@H]3CC=C4c5sc(-c6ccc(F)cn6)nc5CC[C@]4(C)[C@H]3CC[C@@]21C` was tested. Which growth did it give?
Answer: 7.85% (active)

Question: Which growth does the source give for `COc1ccc2[nH]cc(-c3cc(N)n4nc(-c5c[nH]c6ccc(OC)cc56)cc4n3)c2c1` here?
Answer: 105%

Question: `O=C(Oc1ccc2ccc(=O)oc2c1)c1ccc(Cl)cc1` was tested. Which growth did it give?
Answer: 101%

Question: Which growth does the source give for `Cn1ccnc1C(=O)/C=C/c1ccc(NC(=O)Nc2ccccc2)cc1` here?
Answer: -3.85% (active)

Question: For `CC(C)NC(=O)c1cc(-c2ccc(NC(=O)Nc3ccc(N4CCOCC4)c(C(F)(F)F)c3)cc2)nc2cccnc12`, which growth is on record?
Answer: 66.7%

Question: For `Fc1ccc(-c2cc3nc(C(Cl)Cl)nc(-c4ccc(Cl)cc4)n3n2)cc1`, which growth is on record?
Answer: 72.4%

Question: With `N[C@@H](Cc1cn(-c2c3ccccc3nc3ccccc23)nn1)C(=O)O` as the compound, how does the growth read?
Answer: 117%

Question: With `N=C1CC(=O)NN1C(=O)CSc1nc2sc3c(c2c(=O)n1-c1ccc(Cl)cc1)CCCC3` as the compound, how does the growth read?
Answer: 102%

Question: How did the growth turn out when `Clc1ccc2oc3c(OCCCn4ccnc4)c4ccccc4nc3c2c1` was run?
Answer: 95.7%

Question: For `Cc1ccccc1NC(=O)/C=C/c1ccc(OCCOc2ccc3c(C)cc(=O)oc3c2)cc1`, which growth is on record?
Answer: 87.8%

Question: `Nc1cc(-c2c[nH]c3ccccc23)nc2cc(-c3c[nH]c4ccccc34)nn12` was tested. Which growth did it give?
Answer: 84.4%

Question: `C#Cc1nc(C2=C(C)C(=O)/C(=N/OC(C)=O)C2)cs1` was tested. Which growth did it give?
Answer: 95%

Question: Which growth does the source give for `COc1cc(/C=C/C(=O)c2cc(OC)c(OC)c(OC)c2)ccc1Oc1nc(NCCO)nc(N2CCOCC2)n1` here?
Answer: -25.1% (active)

Question: `N#Cc1ccc(/C=N/NC(=O)c2[nH]c3ccc(Br)cc3c2-c2ccccc2)s1` was tested. Which growth did it give?
Answer: -11.4% (active)
